The panel holds about 83,000 compounds, 20% with a hit somewhere; the sample as a whole holds those more often.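 A percent growth of 40 corresponds to 60% growth inhibition; 0 means no net growth; -100 means all cells died. Active threshold: below 10.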 Active and inactive are the calls of the source.
Key:
Test in all cases: NCI-60 one-dose screen, 48 h (100 = growth as untreated, 0 = no growth, -100 = all killed)
Details in all cases: 10 µM unless noted
RPMI-8226 leukemia = system: RPMI-8226 leukemia
OVCAR-8 ovarian = system: OVCAR-8 ovarian
OVCAR-5 ovarian = system: OVCAR-5 ovarian
OVCAR-4 ovarian = system: OVCAR-4 ovarian
SK-OV-3 ovarian = system: SK-OV-3 ovarian
IGROV1 ovarian = system: IGROV1 ovarian
OVCAR-3 ovarian = system: OVCAR-3 ovarian
HS 578T breast = system: HS 578T breast
NCI/ADR-RES ovarian = system: NCI/ADR-RES ovarian
T-47D breast = system: T-47D breast

Measured: growth

Cc1nc2ccccc2c(/C=C/c2ccccc2)c1C(=O)/C=C/c1ccc(Cl)cc1
inactive: OVCAR-8 ovarian 20.9% | OVCAR-5 ovarian 14.2% | OVCAR-4 ovarian 26.5% | SK-OV-3 ovarian 84.3% | IGROV1 ovarian 14.9% | HS 578T breast 27.9% | T-47D breast 13.4%
active: RPMI-8226 leukemia -36.5% | OVCAR-3 ovarian -40.5% | NCI/ADR-RES ovarian 9.61%

CCOC(=O)c1cc2c(n1Cc1cc(OC)cc(OC)c1)-c1oncc1CCC2
active: SK-OV-3 ovarian -0.349% | IGROV1 ovarian -38.4% | OVCAR-3 ovarian -35.7% | NCI/ADR-RES ovarian 6.97%
inactive: RPMI-8226 leukemia 20.2% | OVCAR-8 ovarian 19.5% | OVCAR-5 ovarian 58.9% | OVCAR-4 ovarian 37.7% | HS 578T breast 21.5% | T-47D breast 66.8%

COc1ccc(CCN2C(=O)CCSC2=S)cc1
active: RPMI-8226 leukemia 8.09% | OVCAR-3 ovarian 9.45%
inactive: OVCAR-8 ovarian 63.7% | OVCAR-5 ovarian 98.1% | OVCAR-4 ovarian 74.8% | SK-OV-3 ovarian 102% | IGROV1 ovarian 41.7% | HS 578T breast 87.7% | NCI/ADR-RES ovarian 71.7% | T-47D breast 62%

COc1ccc(/C=C/C(=O)c2c(C)nc3ccccc3c2/C=C/c2ccccc2)cc1O
inactive: RPMI-8226 leukemia 25.6% | OVCAR-8 ovarian 30.9% | OVCAR-5 ovarian 17.2% | OVCAR-4 ovarian 61.9% | SK-OV-3 ovarian 71.7% | IGROV1 ovarian 34.7% | OVCAR-3 ovarian 13.6% | HS 578T breast 37.5% | NCI/ADR-RES ovarian 17.7% | T-47D breast 39.6%

CN1CCN(Cc2ccc(C(=O)Nc3cncc(C#Cc4cnc(N)c5ccccc45)c3)cc2C(F)(F)F)CC1
inactive: SK-OV-3 ovarian 35.2%
active: RPMI-8226 leukemia -41.4% | OVCAR-8 ovarian -17.8% | OVCAR-5 ovarian -44% | OVCAR-4 ovarian -44.5% | IGROV1 ovarian -47.4% | OVCAR-3 ovarian -74.1% | HS 578T breast -35.4% | NCI/ADR-RES ovarian -25.4% | T-47D breast -10.5%

O=C(Nc1ccc(N2CCNCC2)cn1)c1[nH]ncc1Nc1ncnc2sccc12
inactive: OVCAR-5 ovarian 67% | OVCAR-4 ovarian 21.3% | SK-OV-3 ovarian 70.4% | IGROV1 ovarian 78.1% | OVCAR-3 ovarian 33.2% | HS 578T breast 69.9% | NCI/ADR-RES ovarian 91%
active: RPMI-8226 leukemia 1.87% | OVCAR-8 ovarian -33.5% | T-47D breast -4.16%

COc1ccc(-c2nc(-c3ccccc3)c(-c3ccccc3)[nH]2)cc1OC1CCCCC1
inactive: RPMI-8226 leukemia 58.9% | OVCAR-8 ovarian 86.7% | OVCAR-5 ovarian 96.6% | OVCAR-4 ovarian 74.2% | SK-OV-3 ovarian 98.9% | IGROV1 ovarian 102% | OVCAR-3 ovarian 72.6% | HS 578T breast 91.2% | NCI/ADR-RES ovarian 87.7% | T-47D breast 82.6%

O=NN(Cc1cccnc1)C(=O)NC1CCCCC1
inactive: RPMI-8226 leukemia 95.3% | OVCAR-8 ovarian 104% | OVCAR-5 ovarian 97.4% | OVCAR-4 ovarian 104% | SK-OV-3 ovarian 113% | IGROV1 ovarian 113% | OVCAR-3 ovarian 114% | HS 578T breast 118% | NCI/ADR-RES ovarian 105% | T-47D breast 98.1%

O=C(COc1cc(O)c2c(=O)cc(-c3ccccc3)oc2c1)Nc1ccccc1C(F)(F)F
active: OVCAR-4 ovarian -50.1% | OVCAR-3 ovarian -2.06%
inactive: RPMI-8226 leukemia 54.8% | OVCAR-8 ovarian 29% | OVCAR-5 ovarian 62.9% | SK-OV-3 ovarian 44.1% | IGROV1 ovarian 40.3% | HS 578T breast 15.5% | NCI/ADR-RES ovarian 51.2% | T-47D breast 14.3%

O=c1[nH]nnc2c1ncn2C1OC(CO)C(O)C1O (stereo not given)
inactive: RPMI-8226 leukemia 37.6% | OVCAR-8 ovarian 95.9% | OVCAR-5 ovarian 87.4% | OVCAR-4 ovarian 35.9% | SK-OV-3 ovarian 14.5% | IGROV1 ovarian 32.7% | OVCAR-3 ovarian 41.7% | HS 578T breast 103% | NCI/ADR-RES ovarian 39.5% | T-47D breast 77.1%

COc1ccc(-c2nsc3c2NC(=O)CC3c2ccc3c(c2)OCCO3)cc1 (stereo not given)
inactive: RPMI-8226 leukemia 31.5% | OVCAR-8 ovarian 35.3% | OVCAR-5 ovarian 37.5% | OVCAR-4 ovarian 36.9% | IGROV1 ovarian 49% | HS 578T breast 28.4% | NCI/ADR-RES ovarian 21% | T-47D breast 50.2%
active: SK-OV-3 ovarian 3.12% | OVCAR-3 ovarian -38.6%

CC(=Nc1ccccc1)C1=C(O)C(Cc2ccc(F)cc2)NC1=O (stereo not given)
active: RPMI-8226 leukemia 5.55% | OVCAR-3 ovarian -36.9%
inactive: OVCAR-8 ovarian 33.3% | OVCAR-5 ovarian 44.9% | OVCAR-4 ovarian 45.5% | SK-OV-3 ovarian 11.7% | IGROV1 ovarian 36.7% | HS 578T breast 32.1% | NCI/ADR-RES ovarian 10.6% | T-47D breast 27.7%

COc1cc(C(=O)NN=C2c3ccccc3-c3ccccc32)cc(OC)c1OC
inactive: RPMI-8226 leukemia 23% | OVCAR-8 ovarian 34.5% | OVCAR-5 ovarian 63.4% | OVCAR-4 ovarian 55.5% | SK-OV-3 ovarian 22.9% | IGROV1 ovarian 32.3% | HS 578T breast 50.6% | NCI/ADR-RES ovarian 23.3% | T-47D breast 37.8%
active: OVCAR-3 ovarian -1.71%

CC1(C)CC2(C)OC2C2(C1)N=NC(=Nc1ccccc1)O2 (stereo not given)
active: RPMI-8226 leukemia 4.43%
inactive: OVCAR-8 ovarian 77.8% | OVCAR-5 ovarian 94.3% | OVCAR-4 ovarian 60.9% | SK-OV-3 ovarian 117% | IGROV1 ovarian 89.6% | OVCAR-3 ovarian 10.3% | HS 578T breast 103% | NCI/ADR-RES ovarian 92.7% | T-47D breast 63.9%

CCOc1c(Br)cc(C2C(C(=O)OC)=CN(C)C=C2C(=O)OC)cc1OC
active: RPMI-8226 leukemia 7.41%
inactive: OVCAR-8 ovarian 85.8% | OVCAR-5 ovarian 83.9% | OVCAR-4 ovarian 72.9% | SK-OV-3 ovarian 87.5% | IGROV1 ovarian 67.7% | OVCAR-3 ovarian 83.3% | HS 578T breast 75.8% | NCI/ADR-RES ovarian 71% | T-47D breast 57.2%

NC1(N2SC(S)=C3CCCC=C32)CCCCC1
inactive: RPMI-8226 leukemia 95.8% | OVCAR-8 ovarian 107% | OVCAR-5 ovarian 104% | OVCAR-4 ovarian 107% | SK-OV-3 ovarian 100% | IGROV1 ovarian 93.6% | OVCAR-3 ovarian 107% | HS 578T breast 103% | NCI/ADR-RES ovarian 104% | T-47D breast 84.5%

O=c1oc2ccc(Br)cc2c(=O)n1-c1ccc(F)cc1F
inactive: OVCAR-8 ovarian 11% | OVCAR-5 ovarian 20.1% | OVCAR-4 ovarian 15% | IGROV1 ovarian 19.3%
active: RPMI-8226 leukemia -4.83% | SK-OV-3 ovarian -10.9% | OVCAR-3 ovarian 4.73% | HS 578T breast 5.31% | NCI/ADR-RES ovarian 5.44% | T-47D breast -9.1%

CCCCNc1nc(NC(C)(C)C)nc(NC(C)(C)C)n1
inactive: RPMI-8226 leukemia 17.7% | OVCAR-8 ovarian 59.5% | OVCAR-5 ovarian 62% | OVCAR-4 ovarian 55.2% | SK-OV-3 ovarian 81.9% | IGROV1 ovarian 51.3% | OVCAR-3 ovarian 54.2% | HS 578T breast 67.7% | NCI/ADR-RES ovarian 53.3% | T-47D breast 45.3%

O=c1oc2ccc(F)cc2c(=O)n1-c1ccc(F)cc1F
inactive: OVCAR-8 ovarian 23.3% | OVCAR-5 ovarian 64.8% | OVCAR-4 ovarian 11.9% | IGROV1 ovarian 30.1% | HS 578T breast 12.8% | NCI/ADR-RES ovarian 18.9%
active: RPMI-8226 leukemia 5.47% | SK-OV-3 ovarian -4.73% | OVCAR-3 ovarian 4.14% | T-47D breast -11.9%

CC/C=C\C[C@H](O)C/C=C1/C(=O)C=C[C@@H]1C/C=C\CCCC(=O)OCCS(=O)(=O)c1ccccc1
inactive: RPMI-8226 leukemia 14.6% | OVCAR-8 ovarian 26.3% | OVCAR-5 ovarian 121% | OVCAR-4 ovarian 84.3% | SK-OV-3 ovarian 104% | IGROV1 ovarian 100% | OVCAR-3 ovarian 20.7% | HS 578T breast 36.2% | NCI/ADR-RES ovarian 75.2% | T-47D breast 18.3%

CCc1ccc(CNCC(O)c2ccccc2)cc1 (stereo not given)
inactive: RPMI-8226 leukemia 34.3% | OVCAR-8 ovarian 72.2% | OVCAR-5 ovarian 76.1% | OVCAR-4 ovarian 55.3% | SK-OV-3 ovarian 90.6% | IGROV1 ovarian 41.1% | OVCAR-3 ovarian 71.4% | HS 578T breast 93.3% | NCI/ADR-RES ovarian 65.7% | T-47D breast 72%

CN(C)c1ccc(/C=C/c2ccnc3c(O)cccc23)cc1
active: RPMI-8226 leukemia 1.91% | OVCAR-8 ovarian 8.43%
inactive: OVCAR-5 ovarian 35.5% | OVCAR-4 ovarian 31.9% | SK-OV-3 ovarian 24.7% | IGROV1 ovarian 11.4% | OVCAR-3 ovarian 29.7% | HS 578T breast 43% | NCI/ADR-RES ovarian 19.5% | T-47D breast 16.9%

CN1CCN(c2nc(Nc3ccc(O)cc3)nc3ccccc23)CC1
inactive: RPMI-8226 leukemia 32.7% | OVCAR-8 ovarian 30.1% | OVCAR-5 ovarian 82.5% | OVCAR-4 ovarian 82.9% | SK-OV-3 ovarian 57.2% | IGROV1 ovarian 52.1% | OVCAR-3 ovarian 59.5% | HS 578T breast 89.2% | NCI/ADR-RES ovarian 51.1% | T-47D breast 82.2%

CCOC(=O)c1c2c(c(C)n1Cc1ccc(OC)cc1)-c1oncc1CC2
inactive: RPMI-8226 leukemia 62.9% | OVCAR-8 ovarian 88.3% | OVCAR-5 ovarian 81.7% | OVCAR-4 ovarian 89.6% | SK-OV-3 ovarian 105% | IGROV1 ovarian 80.8% | OVCAR-3 ovarian 98.5% | HS 578T breast 69.7% | NCI/ADR-RES ovarian 85.8% | T-47D breast 90.5%

COc1ccc(C(O)(CCC(C)C)C(CN2CCOCC2)c2ccc(Cl)cc2)cc1 (stereo not given)
inactive: RPMI-8226 leukemia 46.8% | OVCAR-8 ovarian 67.1% | OVCAR-5 ovarian 103% | OVCAR-4 ovarian 84.6% | SK-OV-3 ovarian 97.7% | IGROV1 ovarian 85.1% | HS 578T breast 103% | NCI/ADR-RES ovarian 29.4% | T-47D breast 87.5%
active: OVCAR-3 ovarian 6.49%

Cn1c(C(=O)c2cccc3ccccc23)nc2ccccc21
active: OVCAR-8 ovarian -1.81% | IGROV1 ovarian -6.8% | NCI/ADR-RES ovarian 4.01%
inactive: RPMI-8226 leukemia 17.6% | OVCAR-5 ovarian 49% | OVCAR-4 ovarian 19.9% | SK-OV-3 ovarian 22% | OVCAR-3 ovarian 29.6% | HS 578T breast 45.7% | T-47D breast 17%

Cc1nc(Nc2cn[nH]c2C(=O)Nc2ccc(CN3CCN(C)CC3)cc2)c2ccsc2n1
inactive: RPMI-8226 leukemia 79% | OVCAR-8 ovarian 102% | OVCAR-5 ovarian 136% | OVCAR-4 ovarian 82.5% | SK-OV-3 ovarian 64.4% | IGROV1 ovarian 77.2% | OVCAR-3 ovarian 91.3% | HS 578T breast 66.8% | NCI/ADR-RES ovarian 110% | T-47D breast 91.7%

COc1ccc(/C=C2\N=C(c3ccccc3)N(c3ccc(-c4nc5ccc(C)cc5s4)cc3)C2=O)cc1
inactive: RPMI-8226 leukemia 69.3% | OVCAR-8 ovarian 92% | OVCAR-5 ovarian 84.7% | OVCAR-4 ovarian 64.6% | SK-OV-3 ovarian 94.2% | IGROV1 ovarian 58.6% | OVCAR-3 ovarian 72.2% | HS 578T breast 102% | NCI/ADR-RES ovarian 93.6% | T-47D breast 54.1%

Reference: PubChem BioAssay (NCI)
